Hit rate of the full screen: of about 2,200 compounds, about 1,500 (68%) were called active. Cut-off read from the data, not from the text of the source: active = inhibition above about 23%; inactive = the rest. So high a share suggests a set chosen from earlier hits. Not all results are given here.
Target: Perilipin-5 (Homo sapiens) + 1-acylglycerol-3-phosphate O-acyltransferase ABHD5 (Homo sapiens) (UniProt Q00G26+Q8WTS1)
Experiment: ABHD5-PLIN5 interaction inhibitors, confirmation, biochemical, luminescence (AID 651612);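 note: 0% = DMSO vehicle wells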
Settings: at 4 µM, stronger effect = higher value

Perilipin-5 (Homo sapiens) + 1-acylglycerol-3-phosphate O-acyltransferase ABHD5 (Homo sapiens), sequence (Q00G26 whole entry, looked up): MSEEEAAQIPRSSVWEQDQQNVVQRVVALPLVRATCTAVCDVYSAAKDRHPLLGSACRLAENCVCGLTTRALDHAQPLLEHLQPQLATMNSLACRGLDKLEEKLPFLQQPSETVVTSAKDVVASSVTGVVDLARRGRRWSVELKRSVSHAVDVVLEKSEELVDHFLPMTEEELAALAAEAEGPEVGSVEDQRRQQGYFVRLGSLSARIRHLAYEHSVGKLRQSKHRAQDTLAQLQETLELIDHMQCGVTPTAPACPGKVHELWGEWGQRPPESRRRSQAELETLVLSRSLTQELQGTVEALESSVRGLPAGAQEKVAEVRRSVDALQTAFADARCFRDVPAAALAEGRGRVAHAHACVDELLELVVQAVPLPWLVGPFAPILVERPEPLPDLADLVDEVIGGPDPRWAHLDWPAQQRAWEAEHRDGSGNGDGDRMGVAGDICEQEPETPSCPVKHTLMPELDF
Perilipin-5 (Homo sapiens) + 1-acylglycerol-3-phosphate O-acyltransferase ABHD5 (Homo sapiens), sequence (Q8WTS1 whole entry, looked up): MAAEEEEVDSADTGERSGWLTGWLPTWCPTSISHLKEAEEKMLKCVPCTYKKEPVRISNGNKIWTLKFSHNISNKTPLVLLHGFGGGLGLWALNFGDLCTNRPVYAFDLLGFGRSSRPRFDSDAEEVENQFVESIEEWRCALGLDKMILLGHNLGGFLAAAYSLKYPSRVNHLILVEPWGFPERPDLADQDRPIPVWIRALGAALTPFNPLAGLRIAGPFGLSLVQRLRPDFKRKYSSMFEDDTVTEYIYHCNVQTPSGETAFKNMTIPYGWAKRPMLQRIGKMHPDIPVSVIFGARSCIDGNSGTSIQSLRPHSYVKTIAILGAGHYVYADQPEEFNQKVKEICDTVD

inhibition, inactive:
C[C@@H](CN1CCC[C@H]1CN1C(N)=NC[C@@H]1Cc1ccccc1)N1C[C@@H](Cc2ccccc2)N(CCCC2CCCC2)C1=N 11.3%
CCCOc1ccc(C(=O)C(CCC(CNCC)C(=O)c2ccc(OCCC)cc2)CNCC)cc1 (centres undefined) 19.7%
CCN(CC)CCN(C(=O)c1ccc2c(c1)CCCC2)c1nc2c(OC)cccc2s1 7.79%
CC(=O)c1ccc(NC(=O)CCc2nnc3ccc(NCc4ccco4)nn23)cc1 9.27%
COc1ccc(N/C=C(\C2OC(=O)c3ccccc32)[N+](=O)[O-])cc1 (centres undefined) 9.16%
COc1ccc(CCNC(=O)c2nnc(CS(=O)(=O)c3ccccc3)o2)cc1OC 6.71%
CC(=O)N(c1ccc2oc(=O)sc2c1)S(=O)(=O)c1ccc(C)cc1 -52.7%
O=C(NNc1ccccn1)c1ccc(Cl)nc1 2.34%
O=C(c1cccnc1)N(c1cc2sc(=O)oc2c2ccccc12)S(=O)(=O)c1ccccc1 -3.41%
COc1ccc(-n2cc(CNC3CCOCC3)c(-c3cccc(F)c3)n2)cc1 2.9%
CC1Cc2ccccc2N1CC(=O)Nc1ccc(S(N)(=O)=O)cc1 (centres undefined) 7.58%
CC1(C(=O)NCc2cccc3ccccc23)CCN1Cc1ccc(-c2ccccc2)o1 (centres undefined) 16.1%
COC(=O)c1nc(NC(=O)c2ccc(C(C)(C)C)cc2)n[nH]1 10.3%
CC1=CC(C)(C)Nc2ccc(OC(=O)C(Cc3ccccc3)N3C(=O)C4CCCCC4C3=O)cc21 (centres undefined) -3.56%

inhibition, active:
Cc1cccc(NC(=O)c2nc(S(=O)(=O)Cc3ccccc3)ncc2Cl)c1 90.7%
COc1ccc2c(c1)c(=Cc1ccc(N(C)C)cc1)c1cc(-c3ccccc3)[n+](C)n12 28.5%
O=C(NNc1c2ccccc2nc2ccccc12)c1cc2ccccc2cc1O 35.2%
O=C(/C=C/c1ccc(Cl)cc1Cl)c1cccnc1 98.6%
COC(=O)/C=C\C(=O)Nc1cccc([N+](=O)[O-])c1 83.5%
Cc1cccc(C)c1NC(=O)C(Cl)C(=O)c1ccccc1 (centres undefined) 68.9%
Cc1ccc2nc(-c3ccco3)c(Cc3cccc(Cl)c3)n2c1 26.5%
CSc1nnc(NC(=O)c2nc(S(=O)(=O)Cc3ccc(C)cc3)ncc2Cl)s1 79.6%
Cc1cccc(CS(=O)(=O)c2ncc(Cl)c(C(=O)Nc3ccc(F)cc3)n2)c1 82.7%
O=C1/C(=C\c2ccc(O)cc2)CCC1CNc1ccc(Cl)cc1 (centres undefined) 25.6%
O=C1/C(=C\c2ccc([N+](=O)[O-])cc2)CS(=O)(=O)C/C1=C/c1ccc([N+](=O)[O-])cc1 103%
COc1ccc(C(C[N+](=O)[O-])n2nc(C)cc2C)cc1 (centres undefined) 62.2%
COc1ccc2c(c1OC)C(=O)OC2Nc1nc(-c2ccccc2)cs1 (centres undefined) 61.3%
CC(C)(C)C1C/C(=C/c2ccco2)C(=O)/C(=C/c2ccco2)C1 (centres undefined) 77.8%
O=C(Nc1nc(-c2ccco2)c(-c2ccco2)s1)c1ccco1 60.6%
COc1ccccc1-n1nnnc1S(=O)(=O)Cc1ccc(Cl)cc1 49.7%
O=C(/C=C/c1ccc(Cl)c([N+](=O)[O-])c1)c1ccc(O)cc1 90.2%
O=c1[nH]c(/C=C\c2cccc(C(F)(F)F)c2)nc(O)c1[N+](=O)[O-] 83.9%
Cc1cccc(C)c1NC(=O)C(c1ccc(C(F)(F)F)cc1)n1c(=O)c(-c2ccco2)nc2ccccc21 (centres undefined) 80.6%
Cc1cccc(C=CC(=O)c2ccc(Cl)cc2)c1 84.9%
COc1ccc(CNC(=O)/C(C#N)=C/c2cccc(OC)c2OC)cc1 56.6%
Cc1nnnn1/C(=C\c1ccccc1)C(=O)OCC(=O)N1CC2(C)CC1CC(C)(C)C2 (centres undefined) 54.9%
Cc1ccc(SC(CC(=O)c2ccc(C(C)(C)C)cc2)C(=O)O)cc1 (centres undefined) 36.4%
Cc1csc(NC(=O)NC2(C(F)(F)F)Oc3ccccc3O2)n1 92.4%
COC(C/C=C/C(=O)[C@@H](C)OCc1ccccc1)OC 41.6%
CCN(CCCNC(=O)c1ccc2c(c1)NC(=O)CN2C)c1cccc(C)c1 50.9%
Cc1ccc(NC(=O)Cn2sc3ccccc3c2=O)cc1 74%
CC1(C)CCSC(/C=C/c2ccccc2)=N1 77.3%
C[C@@H]1C[C@@H]2O[C@H]2/C=C\C=C\C(=O)Cc2c(Cl)c(O)cc(O)c2C(=O)O1 53.1%
O=C(CCN1CCc2ccccc2C(O)(c2ccccc2)C1)c1ccc2c(c1)OCCO2 (centres undefined) 51.6%
CN1CCC[C@@H]1CCO[C@](C)(c1ccccc1)c1ccc(Cl)cc1 27.9%
O=C(Nc1ccccc1)c1nnsc1S(=O)(=O)c1ccc(Cl)cc1 64.1%
Cc1ccc(-n2nc(-c3ccco3)cc2C(=O)NCc2cccnc2)cc1 38.1%
CCOC(=O)C(=Cc1ccccc1)C(=O)c1ccccc1 98.5%
Cc1cc(C)c(NC(=O)C[N+](C)(C)CC(O)COc2cccc3ccccc23)c(C)c1 (centres undefined) 22.2%

Source: PubChem BioAssay AID651612 (The Scripps Research Institute Molecular Screening Center, 2012)
